A selection: hits, their analogues and other compounds. The true share with any hit is near 3.5%.
MITF inh: inhibitors of human MITF. inhibition, % at 2.6 µM. O75030. actives 0.91% (n = 650,000). AlphaScreen MITF homodimerization, bead proximity signal; in the data active = inhibition above about 50%;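 note: 0% = vehicle wells with protein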
Target sequence (O75030 whole entry, looked up): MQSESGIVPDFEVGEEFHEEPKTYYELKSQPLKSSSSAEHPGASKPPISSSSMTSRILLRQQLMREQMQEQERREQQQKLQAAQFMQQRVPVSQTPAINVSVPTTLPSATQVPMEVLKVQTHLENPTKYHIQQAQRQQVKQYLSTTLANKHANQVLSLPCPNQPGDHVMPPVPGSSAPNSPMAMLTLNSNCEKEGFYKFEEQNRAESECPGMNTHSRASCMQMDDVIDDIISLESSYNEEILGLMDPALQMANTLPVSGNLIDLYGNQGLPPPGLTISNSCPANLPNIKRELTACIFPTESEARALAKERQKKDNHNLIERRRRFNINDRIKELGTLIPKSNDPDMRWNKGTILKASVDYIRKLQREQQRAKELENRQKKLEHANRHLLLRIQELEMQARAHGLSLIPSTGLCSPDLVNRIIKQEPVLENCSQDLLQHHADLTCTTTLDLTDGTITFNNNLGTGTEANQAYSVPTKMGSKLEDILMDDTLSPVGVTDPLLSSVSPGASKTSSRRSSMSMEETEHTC
GPR151 activ: activates the human receptor GPR151; Q8TDV0; PathHunter beta-arrestin GPR151 cells, luminescence; activation, % at 11.2 µM; actives 1% (n = 650,000); in the data active = activation above about 4.9%;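 note: 0% = median of compound wells and 100% = cells with positive control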
FBW7 act: human FBW7 E3 ligase activation, primary screen; Q969H0; AlphaScreen FBW7–phospho-cyclin E peptide binding, activator screen; normalized activity (activation), % at 26.1 µM; actives 0.13% (n = 650,000); in the data active = normalized activity above about 1.9%;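 note: purified mutant Fbw7 with reduced substrate affinity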
TEAD-YAP block: TEAD-YAP interaction inhibition | HEK-TIYL cells, TEAD-Gal4/YAP UAS-luciferase luminescence | inhibition, % at 9.12 µM | actives 1.4% (n = 640,000); in the data active = inhibition above about 32%;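 note: 0% = median of test compound wells and 100% = reference inhibitor wells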
GPR151 confirm: human GPR151 activation, confirmation screen; shares compounds with GPR151 activ; GPR151 PathHunter beta-arrestin cells, luminescence, 90 min; % of EA-reagent control over plate median; activation, % at 11.2 µM; 6,700 tested, under 10 active; AID 1508609;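 active = mean percent activation across replicates above the confirmation screen cutoff of 4.91%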
GPR119 ag: GPR119 activation, counter-screen for GPR151 activators; shares compounds with GPR151 activ; GPR119 PathHunter beta-arrestin cells, luminescence, 90 min; 0 = compound-well median, 100 = enzyme-acceptor control; activation, % at 11.2 µM; actives 0.3% (n = 6,700); AID 1508611;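 active = mean percent activation in the counterscreen above 29.09%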;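 note: counterscreen on off-target GPR119 to flag nonselective hits from the GPR151 activator screen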
Active calls of the source: *; nt = not tested or not shown; ! = a repeat was not active.

SMILES | MITF inh | GPR151 activ | FBW7 act | TEAD-YAP block | GPR151 confirm | GPR119 ag
Cc1cccc(Nc2ncnc3c2cnn3-c2cccc(C)c2)c1 | 9.6 | 0.4 | 0.5 | -27.1 | nt | nt
Cc1[nH]c2ccccc2c1/C=N/Nc1ccccc1[N+](=O)[O-] | 40.0 | 6.9* | 0.0 | -53.8 | 0.2 | 8.9
O=S(=O)(Cc1ccccc1)N1CCN(c2ccc(F)cc2)CC1 | -9.6 | 0.0 | 0.9 | 4.8 | nt | nt
COC(=O)CSc1nc2ccccc2n1CC(=O)NC1CCCC1 | 13.1 | -0.6 | 0.1 | 0.2 | nt | nt
Cc1ccc(Nc2nc3ccccc3n3c(C)nnc23)c(Br)c1 | 6.9 | -0.5 | 0.1 | 7.2 | nt | nt
CCCC(=O)Nc1cccc(NC(=O)COc2ccc(Cl)cc2C)c1 | -23.2 | -0.9 | 0.3 | -42.8 | nt | nt
CC(C)COC(=O)Nc1nnc(C(C)C)s1 | -7.4 | 13.2* | 0.1 | -73.6 | 0.4 | 6.8
COCCCNC(=O)c1cc2c(=O)n3cccc(C)c3nc2n(CCOC)c1=N | 27.4 | 6.6* | 0.0 | 4.9 | 0.2 | -1.3
COc1ccc(-n2ncc3c(N4CCCC4)ncnc32)cc1 | 2.1 | 2.3 | 0.0 | 24.8 | nt | nt
COc1ccc(C(=O)NC(c2ccccc2OC)c2cc(Cl)c3cccnc3c2O)cc1 (stereo not drawn) | 5.4 | 0.1 | -0.2 | 16.5 | nt | nt
COC(=O)n1nnnc1CN(Cc1cc2ccc(OC)cc2[nH]c1=O)C1CCCCC1 | -2.7 | -0.3 | 0.0 | 6.4 | nt | nt
O=C(COC(=O)c1ccc(OC(F)F)cc1)Nc1cccnc1Cl | 12.4 | 11.5* | 0.4 | -3.5 | -0.7 | 4.5
CC(NC(=O)COc1ccccc1C#N)c1ccccc1 (stereo not drawn) | -5.9 | -1.0 | 0.3 | 3.3 | nt | nt
Cc1ccc(SCC(=O)Nc2ccc3c(c2)n(C)c(=O)n3C)cc1 | 19.2 | 0.4 | 0.0 | 13.1 | nt | nt
O=c1oc2cc(Cl)c(O)cc2s1 | 18.6 | 0.6 | -0.8 | -2.2 | nt | nt
Cc1cc(Nc2ccc(Oc3ccccc3)cc2)nc(Nc2ccccn2)n1 | -11.5 | 5.9* | -0.2 | -14.9 | 0.1 | -2.1
CC(C(=O)O)c1ccc(CC2CCCC2=O)cc1 (stereo not drawn) | 4.5 | 6.7*! | 0.0 | 4.4 | -0.1 | 0.6
O=C(COc1ccc(Cl)cc1Cl)Nc1ncn[nH]1 | 12.9 | 6.6* | -0.3 | 42.4* | 2.7 | -13.2
Cc1cccn2c(=O)c3cc(C(=O)Nc4ncccn4)sc3nc12 | 14.2 | 2.6 | 0.0 | 1.1 | nt | nt
COc1cn(CC(=O)Nc2cccc(F)c2)c(CSc2ncccn2)cc1=O | 3.0 | 3.0 | 0.0 | -8.0 | nt | nt
CCOc1ccccc1-n1c(=S)sc2c(=O)n(-c3ccccc3C)c(SCC(=O)NCCC(C)C)nc21 | 3.0 | 0.6 | -0.1 | 3.2 | nt | nt
CCN(CC)c1nc(C)c([N+](=O)[O-])c(C)c1C(N)=O | -15.7 | 6.5* | 0.1 | -11.5 | 0.0 | 2.2
OCCNC(=S)Nc1ccccc1 | 7.8 | -0.5 | 0.2 | -7.8 | nt | nt
COCCCNc1nc2c(S(=O)(=O)c3ccccc3)nnn2c2ccsc12 | -2.7 | 6.5* | 0.4 | -6.9 | 0.6 | 8.6
Cc1cc(CSc2ccccc2)ccc1NS(C)(=O)=O | 3.9 | 5.3* | 0.1 | -25.7 | 0.2 | -3.5
Cc1ccc(NC(=O)c2ccccc2NC(=O)c2ccc(S(=O)(=O)N3CCc4ccccc43)cc2)c(C(=O)c2ccccc2)c1 | -3.6 | 8.7* | -0.1 | 1.0 | 0.3 | 11.5
C(=N\N1CCN(Cc2cccc3ccccc23)CC1)/c1ccncc1 | 14.3 | -0.9 | 0.0 | -14.5 | nt | nt
CC(=O)Nc1nnc(SCC(=O)Nc2cccc(Cl)c2C)s1 | -1.3 | 8.7* | -0.1 | 8.7 | -0.8 | -10.1
Nc1c(C(=O)c2ccco2)sc2c1c(=O)[nH]c(=O)n2CCN1CCOCC1 | -3.3 | -0.7 | 0.0 | -5.4 | nt | nt
CC(C)c1ccc(NC(=O)CSc2nc3[nH]ncc3c(=O)n2-c2ccc(Cl)cc2)cc1 | 5.1 | -0.2 | 0.0 | 21.0 | nt | nt

Assay outcomes: PubChem, The Scripps Research Institute Molecular Screening Center
